Screening results (PubChem BioAssay)
Compounds with a hit are over-represented: about 7.3% of the library has one in this group of screens.
KinaseGlo FLuc – Counterscreen for Luciferase (Kinase-Glo TM) Inhibition; Kinase-Glo luciferase, ATP luminescence, 8 min; 200,000 tested, 0.28% active; AID 1379, 2008; Luciferin 4-monooxygenase (Photuris pensylvanica), Q27757; Potency, µM (series often up to 38.3 µM), usual class: inhibitors; also: nearly all actives have a fitted effect of over 60% in size
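Inhibition of Kinase-Glo luciferase light generation was assessed at 10 uM ATP in pH 7.2 imidazole buffer, with luminescence measured after eight minutes at ambient temperature.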
ELG1 genotox – qHTS screen for small molecules that induce genotoxicity in human embryonic kidney (HEK293T) cells expressing luciferase-tagged ELG1; 330,000 tested, 1.3% active; Potency, µM (top dose mostly 46 µM), actives largely listed as activators; AID 504466, 2011; HEK293T ELG1-luciferase reporter, luminescence, 16 h; also: nearly all actives have a fitted effect of over 60% in size
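DMSO vehicle served as control against compound-treated ELG1-luciferase HEK293T cells; exposure lasted 16 hr at 37 °C and 5% CO2, followed by ONE-Glo luminescence detection after 30 min.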
SMN2 splice enh – qHTS Assay for Enhancers of SMN2 Splice Variant Expression | HEK293 SMN2-luciferase splicing reporter, luminescence, 30-36 h | Potency, µM (doses to about 46.1 µM), hits mostly activators | 210,000 tested, 2.8% active; also: nearly all actives have a fitted effect of over 55% in size
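HEK293 cells carry an SMN2 minigene-luciferase reporter in which exon 7 inclusion puts luciferase in frame. Cells were seeded at 2000 cells/well, attached for 10-12 hours, then exposed to compounds for 30-36 hours at 37C before ONE-Glo luminescence.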
FLuc modulator – qHTS profiling assay for firefly luciferase inhibitor/activator using purifed enzyme and Km concentrations of substrates (counterscreen for miR-21 project). Luciferin 4-monooxygenase (Photinus pyralis), P08659. purified FLuc, Km substrates, luminescence inhibition. Potency, µM (highest dose often 57.5 µM), hits mostly inhibitors. 360,000 tested, 6.9% active. AID 588342, 2011; also: nearly all actives have a fitted effect of over 55% in size
Target sequence (P08659 whole entry, looked up): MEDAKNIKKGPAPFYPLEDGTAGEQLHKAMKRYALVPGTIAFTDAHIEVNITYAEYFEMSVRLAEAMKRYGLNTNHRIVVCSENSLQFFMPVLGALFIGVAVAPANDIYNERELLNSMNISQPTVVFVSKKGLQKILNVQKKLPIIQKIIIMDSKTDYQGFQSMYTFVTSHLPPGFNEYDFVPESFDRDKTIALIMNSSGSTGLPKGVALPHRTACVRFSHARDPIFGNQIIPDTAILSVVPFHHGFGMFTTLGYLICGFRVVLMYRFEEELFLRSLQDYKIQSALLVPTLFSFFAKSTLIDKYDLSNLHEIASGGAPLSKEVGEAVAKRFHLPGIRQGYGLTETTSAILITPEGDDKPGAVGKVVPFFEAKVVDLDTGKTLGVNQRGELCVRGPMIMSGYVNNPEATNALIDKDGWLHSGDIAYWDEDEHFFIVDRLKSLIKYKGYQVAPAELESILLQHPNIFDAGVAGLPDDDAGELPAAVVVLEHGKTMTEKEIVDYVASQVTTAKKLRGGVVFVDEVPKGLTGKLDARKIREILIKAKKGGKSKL
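Biochemical qHTS of compounds, final roughly 60 µM downward over six points, against 10 nM purified firefly luciferase using Km concentrations of substrates (10 uM D-luciferin, 10 uM ATP) in Tris acetate pH 7.5 buffer; luminescence output.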
Rab9 prom act – qHTS Assay for Rab9 Promoter Activators. Huh7 Rab9 promoter-luciferase reporter, luminescence, 24 h. Potency, µM (doses to about 9.22 µM), hits mostly activators. 320,000 tested, 2.8% active; also: nearly all actives have a fitted effect of over 60% in size
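Stable Rab9-luc Huh7, 1500 cells/well, 2 h settle; cmpd in DMSO, 24 h, 37 °C/5% CO2; luciferase reagent 10 min RT; luminescence.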
NPC1 prom act – qHTS Assay for NPC1 Promoter Activators; Huh7 NPC1 promoter luciferase reporter, 24 h; Potency, µM (highest dose often 9.22 µM), most hits filed as activators; 320,000 tested, 2.4% active; AID 485313, 2010; also: nearly all actives have a fitted effect of over 60% in size
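Readout is luciferase luminescence, reflecting NPC1 promoter activation in stably transfected Huh7 cells after 24 h compound exposure at 37 °C in reduced-serum medium with 10% FBS.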
Of the large screens only hits and unclear results are named; the others gave an inactive call. Calls follow the shape of the dose curve; as a rule, active = well fitted curve in the direction sought with a large enough effect; inconclusive = small, poorly fitted or top-dose-only effect, or another doubt; inactive = no such curve, though single readings can be large; an effect the other way counts as inactive or inconclusive.

O=C(O)CCNc1ccccc1C(=O)O	none (no result: ELG1 genotox, FLuc modulator, Rab9 prom act, NPC1 prom act)
C/C(=C\c1ccccc1)C(=O)Nc1ccc(Cl)cn1	ELG1 genotox 9.2µM, FLuc modulator inconclusive, Rab9 prom act 0.794µM, NPC1 prom act 1.78µM (no result: KinaseGlo FLuc, SMN2 splice enh)
CCn1ccc2cc(S(=O)(=O)N3CCCN(C(=O)NCC(=O)OC)CC3)ccc21	none (no result: KinaseGlo FLuc, ELG1 genotox, SMN2 splice enh, Rab9 prom act, NPC1 prom act)
CCC1CCCCN1CC(=O)Nc1ccc2c(c1)OCCO2 (stereo not drawn)	FLuc modulator 24µM (no result: KinaseGlo FLuc, SMN2 splice enh)
CCc1ccc(/C=C2/SC(=S)N(CCC(=O)Nc3cccnc3)C2=O)cc1	FLuc modulator 0.849µM (no result: KinaseGlo FLuc, SMN2 splice enh)
COc1ccc(C2CC(c3ccccc3)=NN2c2ccc(N)cc2)cc1 (stereo not drawn)	FLuc modulator 9.5µM
Cc1cccc(NC(=O)Nc2ccc3c(c2)CCC3)c1	ELG1 genotox inconclusive, FLuc modulator 3µM, Rab9 prom act 1.8µM, NPC1 prom act 2µM (no result: KinaseGlo FLuc, SMN2 splice enh)
CCOC(=O)C1=C(O)/C(=C\c2cc(C)n(-c3ccccc3F)c2C)N=C1C	FLuc modulator 0.6µM
Cc1ccc(S(=O)(=O)c2cnc(SCC(=O)Nc3cccc(Cl)c3)nc2N)cc1C	none (no result: KinaseGlo FLuc, ELG1 genotox, Rab9 prom act, NPC1 prom act)
COc1ccccc1Nc1nc(C)c(C(=O)Nc2ccccc2)s1	FLuc modulator 15µM
COc1cccc(NC(=O)c2ccccc2-c2ccccc2C(=O)O)c1	none (no result: KinaseGlo FLuc, SMN2 splice enh)
COC(=O)c1ccc(NC(=O)N2CCN(c3nnc(C)c4c(C)n(-c5ccccc5)nc34)CC2)cc1	none (no result: KinaseGlo FLuc, ELG1 genotox, SMN2 splice enh, Rab9 prom act, NPC1 prom act)
O=C(CSc1nnc(-c2ccccc2O)o1)N1CCOCC1	ELG1 genotox inconclusive, FLuc modulator inconclusive, Rab9 prom act 3.2µM, NPC1 prom act inconclusive (no result: KinaseGlo FLuc, SMN2 splice enh)
C=CCn1c(NC(=O)c2ccc(C)cc2)nc2ccccc21	ELG1 genotox inconclusive, FLuc modulator inconclusive, Rab9 prom act inconclusive, NPC1 prom act 2.8µM (no result: KinaseGlo FLuc, SMN2 splice enh)
COc1ccccc1-c1ccc(SCC(=O)NC2CCCC2)nn1	none (no result: KinaseGlo FLuc, SMN2 splice enh)
COc1cc(C(=O)Nc2nonc2-c2ccc(Cl)cc2)cc(OC)c1OC	FLuc modulator inconclusive (no result: KinaseGlo FLuc, ELG1 genotox, Rab9 prom act, NPC1 prom act)
CN1CCCN(C(=O)c2cc(-c3cccc4ccccc34)nc3ccccc23)CC1	none (no result: KinaseGlo FLuc, SMN2 splice enh)
CCc1cccc(NC(=S)N2CCC(c3ccccc3)C2)c1 (stereo not drawn)	FLuc modulator 24µM, Rab9 prom act inconclusive, NPC1 prom act inconclusive
CCCc1ccc2oc(C(=O)N3CCC(COC)C3)c(C)c2c1 (stereo not drawn)	ELG1 genotox inconclusive, FLuc modulator 12µM, Rab9 prom act 2.8µM, NPC1 prom act 2.8µM (no result: KinaseGlo FLuc, SMN2 splice enh)
NCCCCCc1nnc(SCc2ccc(F)cc2)o1	none (no result: KinaseGlo FLuc, ELG1 genotox, Rab9 prom act, NPC1 prom act)
CCCOc1ccc(CSc2n[nH]c(C)n2)cc1	ELG1 genotox inconclusive, FLuc modulator 19µM, Rab9 prom act 2.82µM, NPC1 prom act 2.82µM (no result: KinaseGlo FLuc, SMN2 splice enh)
CCOc1ccc(C(=O)c2cn(CC(=O)Nc3ccc(F)cc3)c3cc4c(cc3c2=O)OCCO4)cc1	none (no result: KinaseGlo FLuc, ELG1 genotox, Rab9 prom act, NPC1 prom act)
COc1ccc(N/C=C/C(=O)c2ccc3c(c2)OCO3)cc1OC	ELG1 genotox inconclusive, FLuc modulator 2.7µM, Rab9 prom act inconclusive
COc1ccc(NC(=O)Cc2coc3cc(C)ccc23)cc1S(=O)(=O)N1CCOCC1	FLuc modulator 15µM
COc1ccc(NC(=O)CSc2nnc(NC(=O)c3ccco3)s2)cc1OC	FLuc modulator 21.3µM (no result: KinaseGlo FLuc, SMN2 splice enh)
CCOC(=O)c1sc(-c2ccccn2)nc1C	FLuc modulator 26.9µM
CNc1nc(Nc2ccc(Br)cc2)nc(N)c1[N+](=O)[O-]	ELG1 genotox inconclusive, Rab9 prom act 3.55µM, NPC1 prom act inconclusive
COc1ccc(NC(=O)c2cc(C)on2)cc1	ELG1 genotox inconclusive, SMN2 splice enh 11µM, FLuc modulator 21µM, Rab9 prom act 2.8µM, NPC1 prom act 2.8µM
CCOC(=O)CSc1nc2ccsc2c(=O)[nH]1	none (no result: SMN2 splice enh)
O=S(=O)(Nc1ccc(-c2nc3cccnc3s2)cc1)c1cc(F)ccc1F	ELG1 genotox inconclusive, FLuc modulator inconclusive, Rab9 prom act inconclusive (no result: KinaseGlo FLuc, SMN2 splice enh)
Cn1nnnc1SCc1ccc(C(=O)Nc2ccc(Br)cc2)cc1	ELG1 genotox inconclusive, FLuc modulator 6µM, Rab9 prom act inconclusive, NPC1 prom act inconclusive
